Assay results published in PubChem BioAssay AID1159580 (chemical genetic matrix, 2015).
Where “and” joins values, the source holds several entries; their conditions need not be identical. Equal values may be shown once. Out of some 5,500 compounds screened, about 2,000 (36%) were called active. Roughly 18% stayed inconclusive and do not appear here. Cut-off read from the data, not from the text of the source: active = normalized growth mostly below about 0.91 (no sharp cut-off); inconclusive = no clear call, values can overlap the other calls; inactive = mostly above about 0.92. This is one part of the list.

Test: chemical genetic growth profiling, strain panel (AID 1159580);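 note: tested at 20 µM; growth read once vehicle control cultures reached saturation at 30 °C; 1 = growth at the plate median or of vehicle wells; lower values mean less growth of the strain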
Settings: S. cerevisiae deletion strains, growth OD

Measured: normalized growth

COc1c2ccoc2c(OC)c2oc(=O)ccc12
active: locus YBR023C, strain chs3, hits give low values 0.888 | locus YCL016C, strain dcc1, hits give low values 0.876 | locus YDL192W, strain arf1, hits give low values 0.911 | locus YDR101C, strain arx1, hits give low values 0.904 | locus YDR195W, strain ref2 1.26 [resistant] | locus YDR335W, strain msn5, hits give low values 0.91 | locus YDR392W, strain spt3, hits give low values 0.724 | locus YER015W, strain faa2, hits give low values 0.912 | locus YER155C, strain BEM2 (second series), hits give low values 0.835 | locus YJL164C, strain tpk1, hits give low values 0.912 | locus YLR258W, strain gsy2, hits give low values 0.907 | locus YLR371W, strain rom2, hits give low values 0.84 | locus YML120C, strain ndi1, hits give low values 0.901 | locus YNL071W, strain lat1, hits give low values 0.915 | locus YNL248C, strain rpa49, hits give low values 0.849 | locus YOR184W, strain ser1, hits give low values 0.871 | locus YPL078C, strain atp4, hits give low values 0.882 | locus YPL106C, strain sse1, hits give low values 0.832
inactive: locus YAL013W, strain DEP1, hits give low values 0.978 | locus YAL021C, strain ccr4, hits give low values 0.94 | locus YAL026C, strain drs2, hits give low values 0.953 | locus YAL030W, strain snc1, hits give low values 0.978 | locus YBL061C, strain skt5, hits give low values 0.974 | locus YBR009C, strain hhf1, hits give low values 0.923 | locus YBR021W, strain FUR4, hits give low values 0.901 | locus YBR171W, strain sec66, hits give low values 0.975 | locus YBR229C, strain ROT2, hits give low values 0.945 | locus YBR231C, strain swc5, hits give low values 0.966 | locus YBR279W, strain paf1, hits give low values 0.939 | locus YCL011C, strain gbp2, hits give low values 0.934 | locus YCL029C, strain bik1, hits give low values 0.965 | locus YCL061C, strain MRC1, hits give low values 0.944 | locus YCL069W, strain vba3, hits give low values 0.979 | locus YCR088W, strain abp1, hits give low values 0.997 | locus YDL005C, strain med2, hits give low values 0.989 | locus YDL035C, strain GPR1, hits give low values 0.929 | locus YDL040C, strain nat1, hits give low values 0.996 | locus YDL074C, strain BRE1, hits give low values 0.934 | locus YDL101C, strain DUN1, hits give low values 0.959 | locus YDL134C, strain PPH21, hits give low values 0.983 | locus YDL185W, strain tfp1, hits give low values 0.941 | locus YDR001C, strain nth1, hits give low values 0.97 | locus YDR069C, strain doa4, hits give low values 0.982 | locus YDR137W, strain rgp1, hits give low values 0.991 | locus YDR150W, strain NUM1, hits give low values 0.991 | locus YDR159W, strain sac3, hits give low values 1.02 | locus YDR162C, strain NBP2, hits give low values 0.884 | locus YDR297W, strain sur2, hits give low values 0.978 | locus YDR318W, strain mcm21, hits give low values 0.966 | locus YDR334W, strain swr1, hits give low values 0.938 | locus YDR388W, hits give low values 0.966 | locus YDR502C, strain sam2, hits give low values 0.97 | locus YEL003W, strain gim4, hits give low values 0.949 | locus YEL037C, strain rad23, hits give low values 0.976 | locus YEL061C, strain CIN8 (second series), hits give low values 0.972 | locus YEL061C, strain CIN8, hits give low values 0.977 | locus YER016W, strain bim1, hits give low values 0.99 | locus YER110C, hits give low values 0.96 | locus YER111C, strain swi4, hits give low values 0.987 | locus YER155C, strain BEM2, hits give low values 1.01 | locus YER167W, strain BCK2, hits give low values 0.97 | locus YFR010W, strain ubp6, hits give low values 0.968 | locus YGL078C, strain dbp3, hits give low values 0.987 | locus YGL086W, strain mad1, hits give low values 0.969 | locus YGL167C, strain pmr1, hits give low values 0.964 | locus YGL173C, strain kem1, hits give low values 0.979 | locus YGL227W, strain vid30, hits give low values 0.997 | locus YGL240W, strain doc1, hits give low values 0.969 | locus YGL248W, strain PDE1, hits give low values 0.96 | locus YGL253W, strain hxk2, hits give low values 0.959 | locus YGR078C, strain PAC10, hits give low values 0.962 | locus YGR135W, strain pre9, hits give low values 0.999 | locus YGR252W, strain gcn5, hits give low values 0.91 | locus YHR013C, strain ard1, hits give low values 0.912 | locus YHR027C, strain rpn1, hits give low values 0.959 | locus YHR030C, strain SLT2, hits give low values 0.99 and 0.993 | locus YHR079C, strain IRE1 (second series), hits give low values 0.983 | locus YHR079C, strain IRE1, hits give low values 0.989 | locus YHR094C, strain hxt1, hits give low values 0.98 | locus YHR129C, strain ARP1, hits give low values 0.981 | locus YHR142W, strain chs7, hits give low values 0.882 | locus YHR200W, strain rpn10, hits give low values 0.936 | locus YIL066C, strain RNR3, hits give low values 0.946 | locus YIL073C, strain SPO22, hits give low values 0.954 | locus YIL125W, strain kgd1, hits give low values 0.984 | locus YIR030C, strain dcg1, hits give low values 0.979 | locus YJL092W, strain hpr5, hits give low values 0.964 | locus YJL095W, strain BCK1 (second series), hits give low values 0.969 | locus YJL095W, strain BCK1, hits give low values 0.913 and 0.989 | locus YJL115W, strain asf1, hits give low values 0.959 | locus YJL129C, strain trk1, hits give low values 1.02 | locus YJL134W, strain LCB3, hits give low values 0.983 | locus YJL154C, strain vps35, hits give low values 0.983 | locus YJL166W, strain qcr8, hits give low values 0.96 | locus YJL168C, strain set2, hits give low values 0.989 | locus YJL187C, strain SWE1 (second series), hits give low values 0.959 | locus YJL187C, strain SWE1, hits give low values 0.951 | locus YJR066W, strain TOR1, hits give low values 0.939 | locus YJR075W, strain HOC1, hits give low values 0.964 | locus YKL009W, strain mrt4, hits give low values 0.956 | locus YKL068W, hits give low values 0.996 | locus YKL085W, strain MDH1 (second series), hits give low values 0.987 | locus YKL085W, strain MDH1, hits give low values 0.987 | locus YKL160W, strain elf1, hits give low values 0.933 | locus YKL190W, strain CNB1, hits give low values 0.985 | locus YKR001C, strain vps1, hits give low values 0.905 | locus YKR026C, strain gcn3, hits give low values 0.99 | locus YKR091W, strain srl3, hits give low values 0.991 | locus YLL001W, strain dnm1, hits give low values 0.909 | locus YLL026W, hits give low values 0.979 | locus YLL041C, strain sdh2, hits give low values 0.981 | locus YLR027C, strain aat2, hits give low values 0.975 | locus YLR039C, strain RIC1, hits give low values 0.964 | locus YLR058C, strain SHM2, hits give low values 0.959 | locus YLR102C, strain apc9, hits give low values 0.979 | locus YLR113W, strain HOG1, hits give low values 1.05 | locus YLR221C, strain rsa3, hits give low values 0.983 | locus YLR262C, strain YPT6 (second series), hits give low values 0.969 | locus YLR262C, strain YPT6, hits give low values 1.05 | locus YLR268W, strain sec22, hits give low values 0.921 | locus YLR320W, strain mms22, hits give low values 0.945 | locus YLR330W, strain CHS5, hits give low values 0.963 | locus YLR342W, strain FKS1, hits give low values 0.99 | locus YLR357W, strain rsc2, hits give low values 1.06 | locus YLR370C, strain arc18, hits give low values 0.988 | locus YLR384C, strain iki3, hits give low values 0.991 | locus YLR418C, strain cdc73, hits give low values 0.932 | locus YML016C, strain PPZ1, hits give low values 0.948 | locus YML032C, strain rad52, hits give low values 0.951 | locus YML124C, strain tub3, hits give low values 0.974 | locus YMR058W, strain fet3, hits give low values 0.921 | locus YMR078C, strain ctf18, hits give low values 0.969 | locus YMR125W, strain sto1, hits give low values 0.994 | locus YMR129W, hits give low values 0.986 | locus YMR205C, strain PFK2, hits give low values 0.913 | locus YMR223W, strain ubp8, hits give low values 0.974 | locus YMR231W, strain pep5, hits give low values 0.991 | locus YMR263W, strain SAP30, hits give low values 0.973 | locus YMR307W, strain GAS1, hits give low values 0.956 | locus YNL067W, strain RPL9B, hits give low values 0.999 | locus YNL128W, strain TEP1, hits give low values 0.932 | locus YNL153C, strain GIM3, hits give low values 0.947 | locus YNL183C, strain NPR1, hits give low values 0.939 | locus YNL209W, strain ssb2, hits give low values 0.958 | locus YNL233W, strain BNI4, hits give low values 0.946 | locus YNL250W, strain rad50, hits give low values 0.988 | locus YNL271C, strain bni1, hits give low values 0.983 | locus YNL298W, strain CLA4, hits give low values 0.929 | locus YNL307C, strain MCK1, hits give low values 0.949 | locus YNL322C, strain KRE1 (second series), hits give low values 0.986 | locus YNR049C, strain mso1, hits give low values 0.993 | locus YNR052C, strain pop2, hits give low values 1 | locus YOL006C, strain TOP1, hits give low values 0.691 | locus YOL012C, strain htz1 0.85 | locus YOL147C, strain pex11, hits give low values 0.984 | locus YOR001W, strain rrp6, hits give low values 0.978 | locus YOR061W, strain CKA2, hits give low values 0.931 | locus YOR069W, strain VPS5, hits give low values 0.994 | locus YOR070C, strain gyp1, hits give low values 0.951 | locus YOR080W, strain dia2, hits give low values 0.992 | locus YOR083W, strain WHI5, hits give low values 0.943 | locus YOR106W, strain vam3, hits give low values 0.875 | locus YOR136W, strain idh2, hits give low values 0.959 | locus YOR144C, strain elg1, hits give low values 0.969 | locus YOR231W, strain MKK1, hits give low values 0.962 | locus YOR265W, strain rbl2, hits give low values 0.979 | locus YOR270C, strain vph1, hits give low values 0.815 | locus YOR290C, strain snf2, hits give low values 0.876 | locus YOR316C, strain cot1, hits give low values 0.948 | locus YPL051W, strain arl3, hits give low values 0.928 | locus YPL055C, strain LGE1, hits give low values 0.868 | locus YPL240C, strain hsp82, hits give low values 0.939 | locus YPL241C, strain CIN2, hits give low values 0.993 | locus YPL256C, strain CLN2, hits give low values 1.08 | locus YPR119W, strain clb2, hits give low values 0.997 | locus YPR141C, strain kar3, hits give low values 0.98 | locus YPR163C, strain tif3, hits give low values 0.948 | locus YPR167C, strain met16, hits give low values 0.983 | strain wtn01, hits give low values 0.91
